# Laboratory results published in PubChem BioAssay AID624139 (Broad Institute, 2012).
# The campaign covered roughly 17,000 compounds. About 220 (1.3%) were called active.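 The calls were made as follows: active = spot fluorescence over background significantly raised, with a chance value under 7% in all four replicate spots of the compound; inactive = the rest.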 What follows is part of a selection rich in actives, with near analogues and random picks from the rest.
# Molecular target: Nuclear factor NF-kappa-B p105 subunit (Homo sapiens) (UniProt P19838)
# Experiment: small molecules binding NF-kappa-B p105/p50 – biochemical, small molecule microarray, anti-His fluorescence, primary screen (AID 624139);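 also: probe protein is his-tagged human p50 processed subunit at 1 µg/ml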
# Nuclear factor NF-kappa-B p105 subunit (Homo sapiens), sequence (P19838 1-433 limits assumed): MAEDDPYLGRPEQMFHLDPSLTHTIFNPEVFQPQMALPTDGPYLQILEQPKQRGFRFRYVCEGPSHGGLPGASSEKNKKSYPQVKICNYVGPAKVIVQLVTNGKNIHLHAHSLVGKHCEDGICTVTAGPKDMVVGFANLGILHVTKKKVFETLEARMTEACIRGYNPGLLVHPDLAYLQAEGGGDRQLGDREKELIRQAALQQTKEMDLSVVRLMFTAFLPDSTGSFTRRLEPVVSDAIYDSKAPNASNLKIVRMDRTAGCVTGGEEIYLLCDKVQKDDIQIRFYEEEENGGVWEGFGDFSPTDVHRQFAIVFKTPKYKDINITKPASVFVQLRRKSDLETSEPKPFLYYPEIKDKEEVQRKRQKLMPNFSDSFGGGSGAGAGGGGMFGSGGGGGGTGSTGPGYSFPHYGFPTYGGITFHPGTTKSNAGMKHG
row,Compound,outcome
1,O=c1c(-c2ccc(O[C@@H]3O[C@H](CO)[C@@H](O)[C@H](O)[C@H]3O)cc2)coc2c([C@@H]3O[C@H](CO)[C@@H](O)[C@H](O)[C@H]3O)c(O)cc(O)c12,inactive
2,C[C@H](CO)N1C[C@H](C)[C@@H](CN(C)C(=O)Nc2ccccc2)Oc2ccc(NC(=O)C3CC3)cc2CC1=O,inactive
3,Cc1nnc(SCc2ccc(C(=O)c3ccc(Cl)cc3)o2)n1-c1ccccc1,inactive
4,S=C(NCc1ccco1)N1CCN(c2ncccn2)CC1,inactive
5,C[C@@H]1CCCCO[C@@H](CN(C)Cc2ccncc2)[C@H](C)CN([C@@H](C)CO)C(=O)c2cc(NS(=O)(=O)c3ccccc3)ccc2O1,inactive
6,OC(COc1ccc2ccccc2c1)Cn1cncn1 (stereo not drawn),inactive
7,C[C@@H]1CN([C@H](C)CO)C(=O)Cc2cc(NC(=O)Cc3ccccc3)ccc2O[C@H]1CN(C)S(=O)(=O)c1cccs1,inactive
8,COc1ccc(CN(C)C[C@H]2Oc3ccc(NC(=O)CCN4CCOCC4)cc3C(=O)N([C@@H](C)CO)C[C@H]2C)cc1,inactive
9,Cc1cc(C)cc(Oc2c(C(F)(F)F)oc3cc(OCC(=O)O)ccc3c2=O)c1,active
10,CCCCc1nn(-c2ccccc2C(F)(F)F)c(=O)n1Cc1ccc(-c2ccccc2S(=O)(=O)NC(=O)c2sccc2C)cc1,active
11,Cc1noc(C)c1S(=O)(=O)Nc1ccc2c(c1)C(=O)N([C@@H](C)CO)C[C@@H](C)[C@H](CN(C)C(=O)NC(C)C)OCCCC[C@@H](C)O2,active
12,COCCOC(=O)N1C(=O)[C@@]2(c3cc(C#CCC(C(=O)OC)C(=O)OC)ccc31)[C@H](c1ccc(OCCO)cc1)N1[C@H](c3ccccc3)[C@H](c3ccccc3)OC(=O)[C@H]1[C@@H]2C(=O)NC[C@H](O)c1ccccc1,inactive
13,CC(C)NC(=O)Nc1ccc2c(c1)CC(=O)N([C@@H](C)CO)C[C@@H](C)[C@H](CN(C)Cc1ccc(C(F)(F)F)cc1)O2,inactive
14,NC(=O)CSc1nnc(-c2ccccc2F)n1-c1ccccc1,inactive
15,C[C@H](CO)N1C[C@H](C)[C@@H](CN(C)S(=O)(=O)c2cn(C)cn2)Oc2ccc(N(C)C)cc2CC1=O,inactive
16,C[C@@H]1CCCCO[C@@H](CN(C)C(=O)CCC(F)(F)F)[C@@H](C)CN([C@H](C)CO)C(=O)c2cc(NC(=O)CCC(F)(F)F)ccc2O1,inactive
17,C[C@H]1CCCCO[C@H](CN(C)C)[C@@H](C)CN([C@@H](C)CO)C(=O)c2cc(NC(=O)CCCN(C)C)ccc2O1,inactive
18,C[C@@H]1CN([C@H](C)CO)C(=O)c2cccc(NS(=O)(=O)c3ccc(Cl)cc3)c2O[C@@H]1CN(C)C(=O)Nc1cccc2ccccc12,inactive
19,C[C@@H]1CN([C@H](C)CO)C(=O)c2cc(N(C)C)ccc2O[C@@H](C)CCCCO[C@@H]1CN(C)C(=O)CCCN(C)C,inactive
20,C[C@H](CO)N1C[C@H](C)[C@H](CN(C)C(=O)Nc2ccccc2C(F)(F)F)OCc2cn(nn2)CCCC1=O,inactive
21,C[C@H](CO)N1C[C@H](C)[C@@H](CN(C)S(=O)(=O)c2cn(C)cn2)Oc2c(NC(=O)C3CC3)cccc2C1=O,inactive
22,CN(C)c1nc(Nc2nc3ccccc3[nH]2)nc(N(C)C)n1,inactive

row,Compound,outcome
1,CCOC(=O)Cc1csc(NC(=O)c2sc3cccc(F)c3c2Cl)n1,inactive
2,C[C@H](CO)N1C[C@H](C)[C@@H](CN(C)C(=O)NC2CCCCC2)Oc2c(NC(=O)Nc3ccc(F)cc3)cccc2C1=O,inactive
3,COC(=O)C(CC#Cc1ccc2c(c1)[C@]1(C(=O)N2)[C@H](c2ccc(O)cc2)N2[C@H](c3ccccc3)[C@H](c3ccccc3)OC(=O)[C@H]2[C@@H]1C(=O)NC[C@H](O)c1ccccc1)C(=O)OC,inactive
4,O=C1CC(C(=O)Nc2cccc(C(=O)O)c2)C(c2ccccc2)O1 (stereo not drawn),inactive
5,COc1ccc(C#Cc2ccc3c(c2)[C@]2(C(=O)N3)[C@H](C(=O)N3CCCCCCC3)[C@H]3C(=O)O[C@H](c4ccccc4)[C@H](c4ccccc4)N3[C@@H]2c2ccc(O)cc2)cc1,inactive
6,Cc1noc(C)c1S(=O)(=O)N(C)C[C@H]1OCCCC[C@@H](C)Oc2ccc(NC(=O)CCCN(C)C)cc2C(=O)N([C@H](C)CO)C[C@@H]1C,inactive
7,COCCCNC(=O)[C@@]1(C)c2ccccc2C(=O)N(Cc2ccc(OC(F)(F)F)cc2)[C@H]1c1ccc(CO)cc1,inactive
8,CCC1(C)C(=O)C=C2C(=COC(C)=C2C)C1O (stereo not drawn),inactive
9,CC(C)(C)[C@H]1C=C(C(=O)NCc2ccccc2)O[C@@H](OCc2ccc(CO)cc2)C1,inactive
10,O=c1c2ccccc2[nH]c(=S)n1CCN1CCC(=C(c2ccc(F)cc2)c2ccc(F)cc2)CC1,active
11,COc1ccc(NC(=O)O[C@H]2[C@H](OC(=O)Nc3ccc4c(c3)OCO4)[C@@H](OC(=O)Nc3ccc4c(c3)OCO4)[C@@H](OC)O[C@@H]2CO)cc1,inactive
12,Cc1noc(C)c1S(=O)(=O)N(C)C[C@H]1Oc2ccc(NC(=O)Nc3cccc4ccccc34)cc2CC(=O)N([C@@H](C)CO)C[C@H]1C,inactive
13,C[C@@H]1CN([C@H](C)CO)C(=O)CCCn2nncc2CO[C@@H]1CN(C)C,inactive
14,Cc1cccc(NC(=O)CN2C(=O)CNC2=O)c1,inactive
15,Cc1cc(O)c2c(c1)C(=O)OC2c1c(O)cccc1O (stereo not drawn),inactive
16,CO[C@H]1O[C@H](CO)[C@@H](OC(=O)Nc2ccccc2)[C@H](OC(=O)Nc2ccc3c(c2)OCO3)[C@H]1OC(=O)Nc1ccc2c(c1)OCO2,inactive
17,C[C@@H]1CCCCO[C@@H](CN(C)C(=O)Nc2ccccc2)[C@@H](C)CN([C@H](C)CO)C(=O)c2cc(NC(=O)Nc3ccc(F)cc3)ccc2O1,inactive
18,O=C1O[C@@H](c2ccccc2)[C@@H](c2ccccc2)N2[C@@H](c3ccc(OCCO)cc3)[C@]3(C(=O)Nc4ccc(C#CCCO)cc43)[C@@H](C(=O)O)[C@H]12,inactive
19,CC(C)NC(=O)N(C)C[C@@H]1OCCCC[C@@H](C)Oc2ccc(NC(=O)Nc3ccccc3)cc2C(=O)N([C@H](C)CO)C[C@@H]1C,inactive
20,Cc1noc(C)c1S(=O)(=O)Nc1ccc2c(c1)CC(=O)N([C@@H](C)CO)C[C@@H](C)[C@@H](CN(C)C(=O)Nc1ccc(C(F)(F)F)cc1)O2,inactive
21,O=C1C(=O)N(CCn2c3ccccc3c3nc4ccccc4nc32)c2ccccc21,inactive
22,CNC[C@H]1Oc2ccc(NC(=O)Nc3ccc(F)cc3)cc2C(=O)N([C@@H](C)CO)C[C@@H]1C,inactive
